# Experimental data published in PubChem BioAssay (NCI).
# Compounds without any hit were thinned out: in the full panel of roughly 83,000, 20% have a hit.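 Each cell line was grown in a 96-well plate and treated with one concentration of compound for 48 hours. Values below 10 were considered active.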 Values without a mark were called inactive. Active and inactive are the calls of the source.
# Key:
# Test in all cases: NCI-60 one-dose screen, 48 h (100 = growth as untreated, 0 = no growth, -100 = all killed)
# Settings in all cases: 10 µM unless noted
# [1] = system: SK-MEL-2 melanoma
# [2] = system: EKVX NSCLC
# [3] = system: SN12C renal
# [4] = system: UO-31 renal
# [5] = system: TK-10 renal
# [6] = system: ACHN renal
# [7] = system: CAKI-1 renal
# [8] = system: A498 renal
# [9] = system: CCRF-CEM leukemia
# [10] = system: MOLT-4 leukemia
# [11] = system: SR leukemia
# [12] = system: RPMI-8226 leukemia
# [13] = system: OVCAR-8 ovarian
# [14] = system: OVCAR-5 ovarian
# [15] = system: OVCAR-4 ovarian
# [16] = system: SK-OV-3 ovarian
# [17] = system: IGROV1 ovarian
# [18] = system: OVCAR-3 ovarian
# [19] = system: HS 578T breast
# [20] = system: NCI/ADR-RES ovarian
SMILES,growth [1],growth [2],growth [3],growth [4],growth [5],growth [6],growth [7],growth [8],growth [9],growth [10],growth [11],growth [12],growth [13],growth [14],growth [15],growth [16],growth [17],growth [18],growth [19],growth [20]
O=c1[nH]c(=O)c2c(-c3cc4ccccc4oc3=O)ccnc2[nH]1,82.6%,103%,81%,71.6%,105%,53.2%,48.1%,148%,101%,111%,71.8%,95%,61.6%,111%,88.3%,71.2%,79.4%,98.9%,70.4%,86.9%
N#Cc1ccc(/C=N/NC(=O)c2[nH]c3ccc(Br)cc3c2-c2ccccc2)o1,22.9%,12.9%,5.87% (active),24.8%,27.8%,8.88% (active),26.9%,78.1%,-3.51% (active),1.36% (active),4.35% (active),3.55% (active),-21.9% (active),15.9%,35%,44%,13.9%,14.6%,–,-40.9% (active)
CC(=O)Nc1cccc(Nc2nc(N[C@H]3CCCc4ccccc43)c3ccccc3n2)c1,123%,98.7%,103%,91.8%,99.1%,102%,89.5%,105%,103%,100%,81.3%,103%,103%,103%,104%,91.6%,111%,107%,–,100%
Cc1ncsc1-c1ccc(CNC(=O)[C@@H]2C[C@@H](O)CN2C(=O)[C@@H](NC(=O)C2(F)CC2)C(C)(C)C)c(OCCOCCOCCOCCOc2nc(Nc3cc(S(C)(=O)=O)ccc3N[C@@H](c3cccc4c3OC(F)(F)O4)c3ncccc3Cl)nc(N3CCNCC3)n2)c1,112%,80.8%,80.9%,98.5%,109%,98.9%,101%,116%,-9.39% (active),-5.45% (active),26.3%,13.6%,98.4%,99%,91.6%,111%,72.2%,89.1%,–,103%
O=C(/C=C/c1ccc(-c2ccccc2)cc1)c1nc2ccccc2n1Cc1ccc(Br)cc1,65.8%,52.3%,77.2%,46.3%,35.3%,32.7%,50.4%,104%,11.1%,-14.4% (active),2.11% (active),14.1%,43.9%,74.7%,50%,85.3%,63.6%,45%,–,47.1%
CNC(=O)c1cccc(NC(=O)c2ccc3c(c2)nnn3/C(C#N)=C/c2ccccn2)c1,-60.7% (active),-30.5% (active),-15.8% (active),-7.22% (active),-25.4% (active),-24.2% (active),25.7%,115%,-24.5% (active),-19.2% (active),-5.41% (active),-23.6% (active),10%,19.6%,40.6%,83.4%,-2.48% (active),-69.2% (active),–,84.3%
COc1ccc2nc(Nc3cccc(NC(=O)c4ccc(CN5CCCN(C)CC5)c(C(F)(F)F)c4)c3)ccc2c1,-74.5% (active),-98.5% (active),-65.9% (active),-66.9% (active),-81.1% (active),-91.5% (active),-65.2% (active),-53.3% (active),-43.6% (active),-4.91% (active),4.09% (active),-31.7% (active),2.26% (active),-84.5% (active),-94.4% (active),-62.4% (active),-56.4% (active),-48.8% (active),–,-43.1% (active)
CSc1ccc(NC(=O)c2ccc3nnn(/C(C#N)=C/c4ccccn4)c3c2)cc1,-96.3% (active),-99.6% (active),-99.9% (active),-100% (active),-98.5% (active),-100% (active),-93.5% (active),45.1%,6.95% (active),6.04% (active),-6.85% (active),-32.6% (active),-60.6% (active),-78.6% (active),-97.4% (active),25.5%,-76.7% (active),-70.7% (active),–,-83.9% (active)
C=C1CC[C@@H]2[C@]3(C)COC(c4cn[nH]c4-c4ccc(OC)cc4)O[C@@H]3CC[C@@]2(C)[C@@H]1C/C=C1/C(=O)OCC1O (stereo partly specified),-42.2% (active),-59.8% (active),-14.3% (active),-44.2% (active),5.62% (active),3.82% (active),-23.4% (active),50.2%,0.599% (active),8.3% (active),-29.9% (active),-27% (active),-3.29% (active),-27.1% (active),3.78% (active),6.09% (active),17.1%,5.62% (active),–,16.7%
C=Cn1cc(C(=O)O)c(=O)c2cc(F)c(N3CCN(c4nccc(-c5nccs5)n4)CC3)cc21,-83.2% (active),-24.2% (active),-16.8% (active),-61.5% (active),-13.2% (active),-43% (active),-37.1% (active),-21.4% (active),15.3%,1.77% (active),-35.2% (active),-24% (active),7.65% (active),-25.6% (active),10.7%,-35.8% (active),-30.3% (active),-4.52% (active),–,-39.5% (active)
CSc1ccc(C(=O)Nc2ccc3nn(/C(C#N)=C/c4ccccn4)nc3c2)cc1,-77.8% (active),-96.3% (active),-45.5% (active),-100% (active),-96.7% (active),-96% (active),-42.9% (active),56.8%,-33.8% (active),-24.9% (active),-3.69% (active),-42.5% (active),-1.48% (active),-86.2% (active),15.8%,30.8%,-83% (active),-92.6% (active),–,2.33% (active)
COc1ccc(-c2ccnc(SCc3cc4ccccc4[nH]c3=O)n2)cc1OC,17.4%,-16.6% (active),-37.6% (active),-73.4% (active),22.9%,-76.6% (active),-67% (active),-18.9% (active),106%,74%,40.3%,45%,0.24% (active),-41% (active),–,-69.7% (active),10.9%,20.7%,-23.6% (active),-40.7% (active)
CCOc1ccc(-c2c(C#N)c(-c3ccc(Cl)cc3)nc3n[nH]c(-c4ccc(Cl)cc4)c23)cc1OC,64%,26.6%,69.2%,33.2%,90%,53.4%,53.1%,114%,33.7%,-3.16% (active),18.8%,17.3%,79.3%,72.2%,51.2%,63.4%,62.9%,67.5%,–,62%
CC(=O)Nc1ccc(-c2cn(-c3cccc(C(=O)Nc4ccc(N5CCN(C)CC5)cc4)c3)nn2)cn1,92.5%,80.9%,80.1%,100%,86.5%,88.1%,98.2%,160%,40%,59.8%,68%,70.4%,81.6%,107%,93.4%,93.8%,88%,109%,–,89.2%
Cn1cc(-c2cc(N)n3nc(-c4c[nH]c5ccccc45)cc3n2)c2cccnc21,64.5%,85.6%,12.4%,12.2%,92%,3.49% (active),23.9%,129%,-21.5% (active),-29.4% (active),-32.9% (active),-28.5% (active),27.5%,30.2%,–,89.9%,28.1%,12.6%,82.7%,27.7%
